The full list was thinned out, with hits kept by preference.
RBX1-CUL1 inh: inhibitors of human ROC1-CUL1 ubiquitin ligase activity; AID 1347404; in vitro K48 di-Ub FRET, acceptor:donor ratio, 45 min; inhibition, % at 10 µM; actives 0.6% (n = 140,000); in the data active = inhibition above about 25%
Target sequence (P62877 whole entry, looked up): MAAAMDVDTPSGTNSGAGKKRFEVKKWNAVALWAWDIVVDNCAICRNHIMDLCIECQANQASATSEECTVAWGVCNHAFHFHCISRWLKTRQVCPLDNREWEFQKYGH
Target sequence (Q13616 whole entry, looked up): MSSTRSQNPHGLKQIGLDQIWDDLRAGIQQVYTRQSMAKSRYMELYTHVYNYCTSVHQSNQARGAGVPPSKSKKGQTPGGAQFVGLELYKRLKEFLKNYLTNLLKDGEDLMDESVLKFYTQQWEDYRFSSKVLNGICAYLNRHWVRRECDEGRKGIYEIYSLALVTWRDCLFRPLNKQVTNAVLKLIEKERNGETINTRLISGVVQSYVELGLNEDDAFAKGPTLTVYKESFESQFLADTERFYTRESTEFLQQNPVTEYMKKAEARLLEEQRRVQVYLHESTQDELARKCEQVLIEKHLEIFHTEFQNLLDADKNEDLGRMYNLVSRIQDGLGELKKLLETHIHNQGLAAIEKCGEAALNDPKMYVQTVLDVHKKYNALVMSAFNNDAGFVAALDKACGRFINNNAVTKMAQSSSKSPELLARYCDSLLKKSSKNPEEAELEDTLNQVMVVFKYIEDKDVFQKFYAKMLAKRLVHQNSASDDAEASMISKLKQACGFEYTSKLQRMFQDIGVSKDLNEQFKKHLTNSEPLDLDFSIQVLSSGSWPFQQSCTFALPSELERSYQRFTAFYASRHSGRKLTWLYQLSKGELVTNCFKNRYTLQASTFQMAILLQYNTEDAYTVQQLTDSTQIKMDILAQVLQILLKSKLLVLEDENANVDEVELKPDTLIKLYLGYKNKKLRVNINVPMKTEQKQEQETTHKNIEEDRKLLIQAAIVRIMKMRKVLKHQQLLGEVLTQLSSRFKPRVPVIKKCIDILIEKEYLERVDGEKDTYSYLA
* hit, by the source's call.

SMILES	RBX1-CUL1 inh
Oc1ccc(NCc2ccc(OCc3ccccc3)cc2)cc1	1
CCOc1ccccc1CNc1ccc(O)cc1	46*
O=C1OC(c2cccc(I)c2)=N/C1=C/c1ccc(I)cc1	0
O=C(CN1Cc2ccccc2OC(c2ccccc2F)C1)N1CCCC1c1nc2ccc(F)cc2[nH]1 (stereo unspecified)	8
CC(C)COC(=O)Nc1ccc(S(=O)(=O)Nc2c(Cl)cccc2Cl)cc1	0
CC(=O)c1ccc2c(c1)c1c(n2CCN(Cc2ccccc2)Cc2ccccc2)C(=O)CCC1	3
CCOC(=O)N1CCN(Cc2nc3cc(C)ccc3n2C)CC1	5
CCN=C1CC=CC=C(C(=O)/C=C/c2ccccc2C)C1=O	73*
O=C1NN(c2ccc(Cl)c(Cl)c2)C(=O)/C1=C\c1ccc(-c2ccc(Br)cc2C(=O)O)o1	71*
COc1cc(/C=C2/C(=O)NN(c3ccc(F)cc3)C2=O)cc(Cl)c1O	-3
CCOc1ccc(-c2nnc(NC(=O)C(CC)c3ccccc3)s2)cc1 (stereo unspecified)	-3
Cc1ccc(S(=O)(=O)Nc2cc(Sc3nc4ccccc4s3)c(O)c3ccccc23)cc1	10
CCC1CN(CCNC(=O)C2CC(=O)N(CCOC)C2)Cc2cc(OC)ccc2O1 (stereo unspecified)	0
CC1=NN(c2ccc(C)c(Cl)c2)C(=O)/C1=C\c1ccc(N2CCOCC2)cc1	-3
COc1cc(/C=C2\C(=O)NN(c3ccccc3)C2=O)cc(Cl)c1OCc1ccc(C)cc1	39*
O=c1[nH]cc(I)cc1I	3
COC1CCN(C(=O)C2(N(C)CCc3ccccc3)Cc3ccccc3C2)CC1	6
Cc1ccnc(NC(=O)c2cccc(F)c2)c1	-2
Cc1cccc(C)c1Oc1ncccc1CNC(=O)CCN1CCCC1=O	16
N#Cc1c(-c2ccccc2)cc(-c2cccs2)nc1SCCN1CCOCC1	0
O=C1Nc2c(Cl)cccc2C12OCCCO2	5
O=C1C(=C2SCCS2)CC/C1=C\c1ccco1	73*
CCc1c(OC(C)=O)c2ccccc2n(C)c1=O	8
Cc1ccccc1N=Cc1cc2c(cc1[N+](=O)[O-])OCO2	-1
O=[N+]([O-])c1ccccc1C=Nc1ccccc1Cl	-4
SMILES	RBX1-CUL1 inh
O=S(=O)(O)c1ccc2ncccc2c1	2
Clc1ncccc1Sc1cccnc1Cl	1
Nc1cc(S(=O)(=O)O)c(N)c2ccc(S(=O)(=O)O)cc12	101*
COc1ccc(C2C3=C(N=c4s/c(=C/c5ccc(O)c([N+](=O)[O-])c5)c(=O)n42)c2ccccc2CC3)cc1 (stereo unspecified)	44*
C/C(CCc1ccccc1)=N/NC(=O)Nc1ccccc1	-7
CCOc1ccc2ccccc2c1/C=C1\C(=O)NC(=S)N(c2cccc(Cl)c2Cl)C1=O	6
CC(=O)Nc1cc(C(=O)N2CCC(c3ccccc3Cl)C2)cc2ncn(CCc3ccccn3)c12 (stereo unspecified)	5
COc1ccc(CC(=O)Nc2sc3c(c2C(=O)Nc2ccc(Cl)cc2)CCCCC3)cc1	-4
COC(=O)c1cnn(-c2cc(OC)ncn2)c1N	-8
O=C(O)CCCCCN1C(=O)/C(=C2\SC(=S)N(CCCCCC(=O)O)C2=O)SC1=S	65*
COc1ccc(/C(C)=N/NC(=O)C(C)Nc2ccccc2)cc1 (stereo unspecified)	-6
CC(C)CCCC(C)C1CCC2C3CC([N+](=O)[O-])=C4C[C@@H](Cl)CCC4(C)C3CCC12C (stereo partly specified)	-3
CC(=O)NCc1ccc(OC(C)=O)c(OC(C)=O)c1	2
O=C(/C=C/c1cc[n+](CC(=O)c2ccc3cccc4c3c2CC4)cc1)c1ccc2cccc3c2c1CC3	87*
COC1(OC)C(C=Cc2ccc([N+](=O)[O-])cc2)C(C#N)(C#N)C1(OC)OC (stereo unspecified)	-2
CCc1nccn1S(=O)(=O)c1cc(C(C)C)c(C)cc1OC	7
O=C1NN(c2ccc(F)cc2)C(=O)/C1=C\c1ccc(F)cc1	-1
CC(/C=C1\SC(=S)N(c2cccc(C(=O)O)c2)C1=O)=C\c1ccccc1	66*
OC1CCN(CC2Sc3ccccc3Oc3ccccc32)CC1 (stereo unspecified)	2
O=C(c1cc(Cl)ccc1Cl)N1CCN(c2cccc(Cl)c2)CC1	-10
CSc1nsc(SCSc2nc(SC)ns2)n1	36*
COc1ccc(/C=C2\C(=O)NN(c3cccc(Cl)c3)C2=O)cc1	8
COc1ccc(N2CCN(c3nc(C)cc(C)n3)CC2)cc1	0
CCOc1cc(/C=C2\C(=O)NN(c3ccccc3)C2=O)cc(Cl)c1OCCCOc1ccc(Cl)cc1	2
O=C1NN(c2ccc(I)cc2)C(=O)/C1=C\c1ccc(Br)cc1	59*
SMILES	RBX1-CUL1 inh
COc1ccccc1/C=C1\C(=O)NN(c2cccc(Cl)c2)C1=O	6
CCOc1cc(/C=C2\C(=O)NN(c3ccccc3)C2=O)cc(Cl)c1OCc1ccc(Cl)cc1	7
O=C(O)COc1ccc(CC2=NC(=S)NC2=O)cc1	7
CCOC(=O)c1ccc(-c2ccc(/C=C3\C(=O)NN(c4ccc(Br)c5ccccc45)C3=O)o2)cc1	9
O=C1C=Cc2ccc(N3CCOCC3)c3cccc1c23	-6
O=C(Cc1cccs1)Nc1ccc(Cc2cccc(NC(=O)Cc3cccs3)c2C(=O)O)cc1C(=O)O	27*
O=c1[nH]n(-c2cc(Cl)cc(Cl)c2)c(O)c1C=C1C=Nc2ccccc21	-1
Cc1cccc2c1OC(=O)C(C(c1ccc(N(C)C)cc1)C1C(=O)Oc3c(C)cccc3C1=O)C2=O (stereo unspecified)	92*
COc1cccc(C=C2C(=O)N(C)C(=O)N(C)C2=O)c1	-4
O=C1CCCC2=C1CC1=C(CCCC1=O)N2c1cccnc1	-1
Cc1ccccc1N1OC2C(=O)N(c3ccccc3Cl)C(=O)C2C1c1ccc(N(C)C)cc1 (stereo unspecified)	-7
COc1ccc(CC(=O)Nc2ccc(S(=O)(=O)Nc3cc(OC)nc(OC)n3)cc2)cc1	35*
CCc1ccc(N=C2S/C(=C\c3cc(Br)c(O)c(Br)c3)C(=O)N2c2ccc(CC)cc2)cc1	6
Cc1ccccc1OCC(=O)NC(C)C(=O)N/N=C\c1ccc2c(c1)n(C)c(=O)n2C (stereo unspecified)	9
CC(C)Cn1c(CCc2ccccc2)nnc1SCC(=O)Nc1ccccc1F	2
COCC(=O)Nc1ccccc1OC	0
CCOc1cc(/C=C2\C(=O)NN(c3ccccc3)C2=O)cc(Br)c1OCc1ccc(Cl)c(Cl)c1	12
O=S(=O)(NCc1ccc2c(c1)OCO2)c1cccc(F)c1	3
O=C(c1ccc(Cl)s1)N1CCN(Cc2ccc(F)cc2)CC1	9
COCc1ccc(CN2CCOc3ccc(C(O)C(c4ccccc4)c4ccccc4)cc3C2)o1 (stereo unspecified)	7
CC(C)NC(=O)[C@@H]1C[C@@H]1c1ccccc1	5
CCCCCC1C(=O)N=C(SCc2ccc(Cl)c(Cl)c2)NC1=O (stereo unspecified)	-8

Screening data from PubChem.
